The source made the active and inactive calls. The calls were made as follows: active = hit-call score of the fitted dose curve at least 0.9, where 1 is the maximum; inactive = score below 0.9.

This assay can be described thus: ATG_E_Box_CIS: Attagene CIS-FACTORIAL HepG2 Assay for human Enhancer Box (E-box) (AID 2282936). Particulars: HepG2 E-box cis-reporter transcription, actives raise or lower the signal. The gist of the method:
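First, HepG2 cells receive multiple cis-regulated reporter constructs by transient transfection. Next, chemicals are applied for 24 h. Finally, reporter mRNA is quantified via RT-PCR and capillary electrophoresis, with DMSO as baseline.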
Regarding `NNCCO`, the result was inactive.
Take `ClCCN1CCOCC1`: the result was inactive.
Same read-out and setting: as for `C[C@@H]1O[C@@H](O[C@H]2C[C@@H](O)[C@]3(CO)[C@H]4[C@H](O)C[C@]5(C)[C@@H](C6=CC(=O)OC6)CC[C@]5(O)[C@@H]4CC[C@]3(O)C2)[C@H](O)[C@H](O)[C@H]1O`, the entry is “inactive”; as for `CCOP(=O)(OCC)OC(=CCl)c1ccc(Cl)cc1Cl`, “inactive”.
As usually defined, the AC50 is the midpoint of the concentration-response curve, whichever way the signal moves. Regarding `O=C(CCl)Nc1ccccc1`, the AC50 was 73.5 µM (active).
With `O=[N+]([O-])c1cccc2ccccc12`, the outcome was inactive.
As for `O=C1C[C@@H]2OCC=C3CN4CC[C@]56c7ccccc7N1[C@H]5[C@H]2[C@H]3C[C@H]46`, the outcome was inactive.
Regarding `CCOP(=S)(OCC)OP(=S)(OCC)OCC`, the outcome was inactive.
Turning to `CC(C)(c1ccc(O)c(-c2ccccc2)c1)c1ccc(O)c(-c2ccccc2)c1`, the outcome was inactive.
With `CC1(C)[C@H](C(=O)O[C@H](C#N)c2cccc(Oc3ccccc3)c2)[C@@H]1/C=C(\Cl)C(F)(F)F`, the outcome was inactive.
Turning to `CC(C)(c1ccccc1)c1cc(-n2nc3ccccc3n2)c(O)c(C(C)(C)c2ccccc2)c1`, the outcome was inactive.
Same read-out and setting: as for `FC(F)OCC(F)(F)C(F)(F)F`, the entry is “inactive”.
Same read-out and setting: as for `CCN(N=O)C(N)=O`, the entry is “inactive”; as for `Oc1ccc(Cc2ccc(O)cc2)cc1`, “inactive”.
Still for that read-out and setting: as for `CCOc1ccc(N)cc1`, the entry is “inactive”; as for `CCCCOP(=O)(CCCC)OCCCC`, “inactive”; as for `O=C(CBr)c1ccc(O)cc1`, “inactive”.
As for `ClCc1ccccc1CCl`, the AC50 is 33.4 µM (active).
Same read-out and setting: for `N#CCCC(Br)(C#N)CBr` (centres undefined) the value was 62.4 µM (active).
Regarding `c1cc[c]([Sb]([c]2ccccc2)[c]2ccccc2)cc1`, the outcome was inactive.
On the same count and under the same terms, as for `O=[N+]([O-])c1cc([As](=O)(O)O)ccc1O`, the entry is “inactive”.
As to `CC(C=O)Cc1ccc2c(c1)OCO2` (centres undefined), the outcome was inactive.
The same measure, in the same setting: as for `CCCCOC(C)=O`, the entry is “inactive”.
Regarding `O=S(=O)(C(Cl)(Cl)Cl)C(Cl)(Cl)Cl`, the AC50 was 14.7 µM (active).
For the compound `OC[C@@H](O)[C@H]1O[C@@H]2O[C@H](C(Cl)(Cl)Cl)O[C@@H]2[C@H]1O`, the outcome was inactive.
As to `C=CC(Cl)CCl` (centres undefined), the outcome was inactive.
The same measure, in the same setting: as for `CC(C)(C1CCC(O)CC1)C1CCC(O)CC1` (centres undefined), the entry is “inactive”; as for `CCNc1nc(NCC)nc(SC)n1`, “inactive”.
Same read-out and setting: as for `O=c1[nH]c(=O)n(Cl)c(=O)n1Cl`, the entry is “inactive”; as for `C=CCOC(N)=O`, “inactive”.
On to `N#CS`, for which the result was inactive.
Consider `CCCCC(CC)C(=O)Cl` (centres undefined), for which the outcome was inactive.
On the same count and under the same terms, as for `O=S1(=O)OC(c2cc(Br)c(O)c(Br)c2)(c2cc(Br)c(O)c(Br)c2)c2ccccc21`, the entry is “inactive”; as for `O=C=Nc1ccc(Cl)cc1`, “inactive”.
Still for that read-out and setting: as for `CC(C)(C)c1cc([N+](=O)[O-])cc(C(C)(C)C)c1O`, the entry is “inactive”; as for `Cc1cc(Cl)ccc1OC(C)C(=O)O` (centres undefined), “inactive”.
Still for that read-out and setting: for `C[N+](C)(C)Cc1ccccc1` the value was “inactive”.
For the compound `CCOP(=S)(OCC)Oc1ccc(Cl)cc1Cl`, the result was inactive.
As to `Fc1cccc(Cl)c1CCl`, the result was inactive.

The values above are taken from PubChem BioAssay (EPA / NIEHS).
